{"source": "PubChem BioAssay (Tox21)", "note": "Records with an inconclusive call do not appear. Values without a mark were called inactive. Activity calls are given as the source filed them. Calls follow the shape of the dose curve; as a rule, active = well fitted curve in the direction sought with a large enough effect in the repeat runs; inconclusive = weak or mixed curves; inactive = no such curve, though single readings can be large; an effect the other way counts as inactive or inconclusive. % is scaled to controls: 0 for no effect and ±100 for the full control effect; potency is read from the fitted curve at half-maximal effect. Also: nearly all actives have a fitted effect of over 50% in size."}
{"biological_target": "Cytochrome P450 2C9 (Homo sapiens) (UniProt P11712)", "sequence (P11712 whole entry, looked up)": "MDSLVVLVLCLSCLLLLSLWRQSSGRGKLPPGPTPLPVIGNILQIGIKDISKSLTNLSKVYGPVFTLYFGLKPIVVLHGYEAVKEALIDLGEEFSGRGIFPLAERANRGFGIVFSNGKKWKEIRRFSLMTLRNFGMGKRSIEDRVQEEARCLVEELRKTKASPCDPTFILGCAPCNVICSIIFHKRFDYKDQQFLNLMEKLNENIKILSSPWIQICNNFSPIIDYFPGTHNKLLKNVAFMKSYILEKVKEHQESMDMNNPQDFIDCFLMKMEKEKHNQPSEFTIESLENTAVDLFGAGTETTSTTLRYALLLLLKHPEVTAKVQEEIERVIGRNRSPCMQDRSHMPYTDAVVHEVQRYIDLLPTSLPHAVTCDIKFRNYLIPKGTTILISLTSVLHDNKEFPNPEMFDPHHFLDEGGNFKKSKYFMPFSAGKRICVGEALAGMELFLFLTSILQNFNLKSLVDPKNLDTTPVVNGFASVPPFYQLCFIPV", "experiment": "Cytochrome P450 Family 2 Subfamily C Member 9 (CYP2C9) small molecule antagonists: luciferase reporter qHTS assay (AID 1671198)", "details": "P450-Glo CYP2C9 enzyme assay, luciferin luminescence; series mostly up to 53 µM; activity change, negative = inhibition: at the top concentration", "outline": "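P450-Glo proluciferin substrate with CYP2C9 enzyme; 10 min RT preincubation, then NADPH regeneration 1 h at 37C; luciferin detection reagent 20 min RT, luminescence in relative luminescence units.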"}
{"smiles": "C=CCc1cc(OC)c(O)c(C(=O)NCCO)c1", "activity change, negative = inhibition": "-4.65%"}
{"smiles": "CCCCCCCCCCCCCCCCOP(=O)([O-])OCC[N+](C)(C)C", "activity change, negative = inhibition": "-18.7%"}
{"smiles": "CCCS(=O)c1ccc2nc(NC(=O)OC)[nH]c2c1", "note": "(stereo not drawn)", "activity change, negative = inhibition": "-7.35%"}
{"smiles": "CCCCC1CCC(=O)O1", "note": "(stereo not drawn)", "activity change, negative = inhibition": "-13.2% [at 115 µM]"}
{"smiles": "CN(C)Cc1ccccc1", "activity change, negative = inhibition": "-13.4% [at 115 µM]"}
{"smiles": "O=C(CCCl)NCc1ccccc1", "activity change, negative = inhibition": "-8.37%"}
{"smiles": "CC/C=C\\CCOC(=O)CCCCC", "activity change, negative = inhibition": "-11% [at 115 µM]"}
{"smiles": "CC(=O)OC(C)OC(C)=O", "activity change, negative = inhibition": "-8.28% [at 115 µM]"}
{"smiles": "C=CC1CO1", "note": "(stereo not drawn)", "activity change, negative = inhibition": "6.65% [at 115 µM]"}
{"smiles": "CCOC(=O)C(Br)c1ccccc1", "note": "(stereo not drawn)", "Potency": "79.6 µM (active)"}
{"smiles": "C[C@@H](N)C(=O)O", "activity change, negative = inhibition": "0.493%"}
{"smiles": "CCN(CC)C(=O)N(CC)CC", "activity change, negative = inhibition": "-14.4% [at 115 µM]"}
{"smiles": "CCCNC(C)C(=O)Nc1c(C)csc1C(=O)OC", "note": "(stereo not drawn)", "activity change, negative = inhibition": "-6.44%"}
{"smiles": "CCCOc1ccc2c(c1)CC[C@@H]1[C@@H]2CC[C@]2(C)C(OC)CC[C@@H]12", "note": "(stereo partly drawn)", "Potency": "34.7 µM (active)"}
{"smiles": "CC(C)O", "activity change, negative = inhibition": "-0.923% [at 115 µM]"}
{"biological_target": "Cytochrome P450 1A2 (Homo sapiens) (UniProt P05177)", "sequence (P05177 whole entry, looked up)": "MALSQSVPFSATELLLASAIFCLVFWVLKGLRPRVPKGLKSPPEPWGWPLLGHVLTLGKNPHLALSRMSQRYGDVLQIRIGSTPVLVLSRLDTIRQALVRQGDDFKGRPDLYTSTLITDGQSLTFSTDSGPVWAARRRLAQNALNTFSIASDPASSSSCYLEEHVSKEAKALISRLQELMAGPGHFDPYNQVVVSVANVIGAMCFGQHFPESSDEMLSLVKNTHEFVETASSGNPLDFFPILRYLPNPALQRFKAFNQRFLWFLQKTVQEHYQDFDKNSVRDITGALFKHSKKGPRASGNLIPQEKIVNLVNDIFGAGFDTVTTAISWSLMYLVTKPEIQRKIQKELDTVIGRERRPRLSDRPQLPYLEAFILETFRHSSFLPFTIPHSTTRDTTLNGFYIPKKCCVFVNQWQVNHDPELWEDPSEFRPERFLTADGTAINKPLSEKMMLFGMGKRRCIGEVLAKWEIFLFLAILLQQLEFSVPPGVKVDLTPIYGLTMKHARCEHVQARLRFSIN", "experiment": "Cytochrome P450 Family 1 Subfamily A Member 2 (CYP1A2) small molecule antagonists: luciferase reporter qHTS assay (AID 1671199)", "details": "P450-Glo CYP1A2 enzyme, luciferin luminescence, 1 h; series mostly up to 53 µM; activity change, negative = inhibition: at the top concentration", "outline": "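Signal from luciferin formed by CYP1A2 from a proluciferin substrate is read as luminescence, expressed in relative luminescence units. Compounds sit with enzyme 10 min, NADPH-driven reaction runs 1 h, all at room temperature.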"}
{"smiles": "CC1(C)C(=O)N(Cl)C(=O)N1Br", "activity change, negative = inhibition": "-10.9% [at 115 µM]"}
{"smiles": "CN(C)C(=O)NC1(c2ccccc2)CCN(CCC[C@]2(c3ccc(Cl)c(Cl)c3)CCCN(C(=O)c3ccccc3)C2)CC1", "activity change, negative = inhibition": "-11.9% [at 23.6 µM]"}
{"smiles": "CN1CCN(c2c(F)cc3c(=O)c(C(=O)O)cn4c3c2SCC4)CC1", "activity change, negative = inhibition": "-1.77%"}
{"smiles": "Cc1c[nH]c(=S)[nH]c1=O", "Potency": "63.5 µM (active)"}
{"smiles": "CC1(O)CSC(C)(O)CS1", "note": "(stereo not drawn)", "Potency": "39.9 µM (active)"}
{"smiles": "O=C1CCCCCCCCCCC(=O)OCCO1", "Potency": "22.4 µM (active)"}
{"smiles": "OCCN(CCO)c1ccccc1", "activity change, negative = inhibition": "-15.9% [at 115 µM]"}
{"smiles": "CC(Oc1c(Cl)cccc1Cl)C1=NCCN1", "note": "(stereo not drawn)", "Potency": "12.9 µM (active)"}
{"smiles": "c1ccc(CN(CC2=NCCN2)c2ccccc2)cc1", "activity change, negative = inhibition": "-1.83%"}
{"smiles": "C=CCCCCCCCCO", "Potency": "39.9 µM (active)"}
{"smiles": "CCCCCCCCc1ccc(S(=O)(=O)O)cc1", "activity change, negative = inhibition": "7.8% [at 115 µM]"}
{"biological_target": "Voltage-gated inwardly rectifying potassium channel KCNH2 (Homo sapiens) (UniProt Q12809)", "sequence (Q12809 whole entry, looked up)": "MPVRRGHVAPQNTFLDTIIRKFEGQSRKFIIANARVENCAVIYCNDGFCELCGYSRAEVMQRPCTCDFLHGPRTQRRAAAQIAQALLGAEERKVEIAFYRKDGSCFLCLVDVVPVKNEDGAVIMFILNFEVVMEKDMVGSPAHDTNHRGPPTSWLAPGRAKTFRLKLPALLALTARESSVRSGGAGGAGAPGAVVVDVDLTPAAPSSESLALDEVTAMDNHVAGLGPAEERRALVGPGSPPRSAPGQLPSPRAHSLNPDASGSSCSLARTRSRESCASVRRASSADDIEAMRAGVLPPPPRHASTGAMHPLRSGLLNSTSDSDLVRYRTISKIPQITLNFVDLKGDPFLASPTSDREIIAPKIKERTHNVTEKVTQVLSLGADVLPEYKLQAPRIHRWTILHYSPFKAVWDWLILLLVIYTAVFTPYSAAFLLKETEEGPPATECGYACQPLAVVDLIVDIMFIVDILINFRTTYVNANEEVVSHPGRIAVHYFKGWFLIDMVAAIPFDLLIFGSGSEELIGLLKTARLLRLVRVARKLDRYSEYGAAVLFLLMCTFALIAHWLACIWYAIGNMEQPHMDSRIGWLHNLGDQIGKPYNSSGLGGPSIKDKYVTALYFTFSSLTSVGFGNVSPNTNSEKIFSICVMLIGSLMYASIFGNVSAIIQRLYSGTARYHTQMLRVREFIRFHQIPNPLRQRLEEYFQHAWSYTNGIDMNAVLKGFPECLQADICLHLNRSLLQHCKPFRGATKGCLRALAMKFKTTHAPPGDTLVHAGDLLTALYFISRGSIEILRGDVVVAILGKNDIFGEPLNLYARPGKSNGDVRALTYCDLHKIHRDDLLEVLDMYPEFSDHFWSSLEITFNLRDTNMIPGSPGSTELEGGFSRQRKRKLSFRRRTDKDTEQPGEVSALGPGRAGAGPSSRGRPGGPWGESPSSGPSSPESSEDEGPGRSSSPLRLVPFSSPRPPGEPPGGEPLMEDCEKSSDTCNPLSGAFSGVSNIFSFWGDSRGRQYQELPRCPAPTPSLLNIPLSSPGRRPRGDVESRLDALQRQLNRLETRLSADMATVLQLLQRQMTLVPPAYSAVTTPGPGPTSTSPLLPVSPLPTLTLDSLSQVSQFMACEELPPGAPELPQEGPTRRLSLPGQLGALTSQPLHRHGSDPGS", "experiment": "Human Ether-a-go-go-Related Gene (hERG) channel small molecule antagonists: fluorescence cell-based qHTS assay (AID 1671200);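 as to activity change, negative = inhibition: hERG-expressing U2OS cells given a thallium stimulus after FluxOR II dye loading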", "details": "hERG-U2OS cells, FluxOR thallium flux fluorescence; series mostly up to 76.8 µM; activity change, negative = inhibition: at the top concentration", "outline": "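In this thallium-flux screen, overnight-cultured U2OS cells bearing the channel are dye-loaded in darkness for an hour, rested 10 min at room temperature, and then monitored kinetically at 480/540 nm for two minutes post-stimulus.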"}
{"smiles": "CC1(C)C(=O)N(Cl)C(=O)N1Br", "activity change, negative = inhibition": "5.4%"}
{"smiles": "CC(=O)N[C@@H](CC(C)C)C(=O)O", "activity change, negative = inhibition": "2.33% [at 35.3 µM]"}
{"smiles": "O=C1CCC(C2CCCCC2)CC1", "activity change, negative = inhibition": "-14.6%"}
{"smiles": "C=O", "activity change, negative = inhibition": "10.4%"}
{"smiles": "C=CCc1cc(OC)c(O)c(C(=O)NCCO)c1", "activity change, negative = inhibition": "-2.97% [at 35.3 µM]"}
{"smiles": "CCCCNc1cc(C(=O)O)cc(S(N)(=O)=O)c1Oc1ccccc1", "activity change, negative = inhibition": "-0.206% [at 35.3 µM]"}
{"smiles": "CCCCCCCCCCCCCCCCOP(=O)([O-])OCC[N+](C)(C)C", "activity change, negative = inhibition": "-7.32% [at 35.3 µM]"}
{"smiles": "C1CCOC1", "activity change, negative = inhibition": "-5.03%"}
{"smiles": "CCCS(=O)c1ccc2nc(NC(=O)OC)[nH]c2c1", "note": "(stereo not drawn)", "activity change, negative = inhibition": "2.83% [at 35.3 µM]"}
{"smiles": "CN(C)C(=O)NC1(c2ccccc2)CCN(CCC[C@]2(c3ccc(Cl)c(Cl)c3)CCCN(C(=O)c3ccccc3)C2)CC1", "Potency": "2.08 µM (active)"}
{"smiles": "CCCCC1CCC(=O)O1", "note": "(stereo not drawn)", "activity change, negative = inhibition": "5.84%"}
{"smiles": "CN(C)Cc1ccccc1", "activity change, negative = inhibition": "2.22%"}
{"smiles": "O=C(CCCl)NCc1ccccc1", "activity change, negative = inhibition": "-2.95% [at 35.3 µM]"}
{"smiles": "CC/C=C\\CCOC(=O)CCCCC", "activity change, negative = inhibition": "0.207%"}
{"smiles": "CC(=O)OC(C)OC(C)=O", "activity change, negative = inhibition": "-4.76%"}
{"smiles": "CN1CCN(c2c(F)cc3c(=O)c(C(=O)O)cn4c3c2SCC4)CC1", "activity change, negative = inhibition": "0.972% [at 35.3 µM]"}
{"smiles": "C=CC1CO1", "note": "(stereo not drawn)", "activity change, negative = inhibition": "0.84%"}
